# According to PMC10668032, “Altered binding affinity of SIX1-Q177R correlates with enhanced WNT5A and WNT pathway effector expression in Wilms tumor”:
# Over roughly 33,000 sequences, “e-score” has its median near -0.05; the highest 2% begin near 0.38. For the sample, the highest values were picked, then their nearest neighbours and some sequences at random.
# Target: T1, SIX1-Q177R homeodomain (human, UniProt Q15475 108-198, Q177R)
# T1 sequence: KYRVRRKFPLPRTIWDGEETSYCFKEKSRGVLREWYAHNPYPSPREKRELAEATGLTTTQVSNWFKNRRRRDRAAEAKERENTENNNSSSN
# Experiment: universal protein binding microarray; Universal all-10-mer PBM (8x60K, AMADID 030236), 300 nM GST-tagged protein, Alexa Fluor 488 anti-GST; buffer, salt, pH and temperature not stated (as in Berger); high values mean tight binding
# Conditions: protein: ivt; tags: N-terminal GST; dsDNA, one strand shown
# Summary of the method: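 GST-tagged homeodomains were made by in vitro transcription/translation and quantified by anti-GST western blot against a recombinant GST standard curve. They were applied in duplicate at 300 nM final concentration to universal 'all 10-mer' protein binding microarrays (8×60K format). Binding was quantified as 8-mer E-scores with the Universal PBM Analysis Suite.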
row,Sequence,binding signal [E-score]
1,CGTGTCCA,0.4 ± 0.0263
2,CATTTACA,0.267 ± 0.0374
3,ACCCTGAG,0.245 ± 0.0251
4,CAAACACC,0.4485 ± 0.00209
5,ACCGCACA,0.232 ± 0.00335
6,AACACGAG,0.361 ± 0.00448
7,ACCCTCGG,0.2 ± 0.0194
8,ACCCCGGC,0.262 ± 0.0281
9,ACGCCCGA,0.17 ± 0.0302
10,AGGGGACA,0.179 ± 0.0364
11,GCACACGA,0.214 ± 0.0114
12,CGTACACC,0.483 ± 0.00107
13,GGGAGTAA,0.225 ± 0.0261
14,CCAGCTGG,0.263 ± 0.0674
15,ATGAACAC,0.4 ± 0.0197
16,CACGGAAA,0.188 ± 0.0559
17,CACACACG,0.248 ± 0.0453
18,AACACGTC,0.309 ± 0.0249
19,ACACTGAC,0.381 ± 0.0072
20,GACACGAA,0.331 ± 0.0274
21,CATGACAC,0.4733 ± 0.00427
22,CACCTTGC,0.258 ± 0.0162

row,Sequence,binding signal [E-score]
1,AGTCAGAG,0.156 ± 0.0606
2,AAGTGTGA,0.188 ± 0.0231
3,CACTGTTA,0.255 ± 0.0243
4,TCGATACA,0.198 ± 0.0102
5,GCGTGTAC,0.4393 ± 0.000926
6,AGGTATCA,0.324 ± 0.0386
7,GGATACCC,0.403 ± 0.00919
8,AGTGTACG,0.407 ± 0.00139
9,CATCACAC,0.317 ± 0.0183
10,GGGTCGAA,0.182 ± 0.0133
11,CTAGCAAA,0.173 ± 0.0314
12,CGTGTGAC,0.304 ± 0.0135
13,CCGTGTCG,0.441 ± 0.0221
14,CTGACCCC,0.283 ± 0.0439
15,CACTTAGC,0.179 ± 0.029
16,CACCCTAC,0.387 ± 0.01
17,ACGCGAGT,0.162 ± 0.045
18,GTGACACA,0.333 ± 0.0417
19,GGTGTAAA,0.476 ± 0.0157
20,GAGGTACA,0.252 ± 0.0061
21,GACGTGTA,0.368 ± 0.0248
22,ACACTTGC,0.363 ± 0.0273

row,Sequence,binding signal [E-score]
1,ACCCTGGA,0.168 ± 0.028
2,ACCCCTGG,0.163 ± 0.00865
3,CACCACAG,0.322 ± 0.0259
4,CGGGATAC,0.281 ± 0.0031
5,TGCACCCA,0.153 ± 0.0378
6,GCACGACC,0.255 ± 0.00765
7,ACACAACA,0.268 ± 0.0457
8,CACGCTTC,0.24 ± 0.0251
9,GCGTGCTA,0.151 ± 0.031
10,ATTTTACA,0.19 ± 0.0629
11,CGTACTCC,0.221 ± 0.003
12,GCTTACAC,0.437 ± 0.0203
13,ACCCAGTA,0.175 ± 0.0267
14,ACACCGCA,0.4797 ± 0.00463
15,GTCAACAC,0.38 ± 0.00874
16,ACAACACA,0.232 ± 0.0598
17,ACGTGCTC,0.215 ± 0.0224
18,CTAGTGTC,0.4067 ± 0.00058
19,ACGGAACA,0.212 ± 0.00638
20,AACCCCGA,0.232 ± 0.0298
21,CATAGCAC,0.195 ± 0.00827
22,CTGTGTAA,0.153 ± 0.011

row,Sequence,binding signal [E-score]
1,CAACACTC,0.36 ± 0.00549
2,CACCGTTA,0.24 ± 0.0265
3,CCCCCCGC,0.248 ± 0.0302
4,AATGACAC,0.464 ± 0.0115
5,CCCGCCAC,0.195 ± 0.0268
6,CCCCCTTC,0.2098 ± 0.000417
7,CAAGGGTA,0.19 ± 0.0194
8,AAACACCC,0.45 ± 0.00506
9,ACACGTAG,0.325 ± 0.012
10,CACGGTGA,0.221 ± 0.0367
11,GATCCCGA,0.203 ± 0.0172
12,CGGGGTGC,0.219 ± 0.0401
13,ACGCCGGG,0.16 ± 0.00711
14,AGGTGCAC,0.264 ± 0.00684
15,ACACTAAA,0.345 ± 0.0117
16,TACCCGGA,0.247 ± 0.00272
17,GAACACGA,0.3393 ± 0.000771
18,ACACGTCA,0.323 ± 0.0149
19,CGTGACTC,0.207 ± 0.00528
20,AGACACTG,0.341 ± 0.0138
21,ACCGCCCC,0.157 ± 0.0585
22,CGAGTGTC,0.415 ± 0.00743

row,Sequence,binding signal [E-score]
1,AACGTGTC,0.3481 ± 0.00176
2,GGCGAGAC,0.168 ± 0.0212
3,CACCCACC,0.252 ± 0.0101
4,AACAAGTG,0.172 ± 0.00772
5,GAAGTGTA,0.368 ± 0.0537
6,CGGGGTCC,0.241 ± 0.0168
7,GCACCATA,0.174 ± 0.00986
8,CCACTCGC,0.222 ± 0.00987
9,GGCCACAC,0.233 ± 0.0102
10,AGATGGAG,0.181 ± 0.00463
11,CACACATA,0.15 ± 0.0738
12,GTGTCGCA,0.442 ± 0.0148
13,ACTAACAC,0.427 ± 0.0173
14,AGTGTCAG,0.4435 ± 0.00254
15,ACACTGCC,0.429 ± 0.0024
16,ATAGGTAC,0.166 ± 0.021
17,ACACGAGG,0.3796 ± 0.00182
18,CACCCGGC,0.36 ± 0.0229
19,GAGTGACA,0.242 ± 0.00566
20,AGTGTACC,0.414 ± 0.00528
21,ACCCCGCG,0.254 ± 0.0276
